# NOMO-1 viab – STK33 inhibitor candidate reducing NOMO-1 cell viability; NOMO-1 AML viability, CellTiter-Glo luminescence, 72 h; inhibition, % (no concentration beside the values); 7.5% of 37,000 active; in the data active means inhibition above about 80%; inconclusive means no clear call, values can overlap the other calls
# MITF inh – MITF inhibition; 0.28% of 37,000 active; inhibition, % (no concentration beside the values); TRPM1 promoter luciferase, luminescence, 24 h; AID 2240; in the data active means inhibition above about 85%; inconclusive means no clear call, values can overlap the other calls; inactive means below about 68%;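 further: human melanocyte line stably carrying TRPM1 promoter luciferase reporter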
# Hedgehog inh – Sonic Hedgehog pathway inhibition; inhibition, % (no concentration beside the values); 2.1% of 22,000 active; AID 2313; Shh-LIGHT2 Gli-luciferase reporter, 30 h;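 active means mean inhibition across valid replicates above about 65%, limit read from the data; inconclusive means mean under the limit, yet half or more replicates past it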;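 further: pathway switched on by Shh-conditioned medium diluted 1 in 25 in low serum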
# * hit, by the source's call; ? = inconclusive; / = no result shown; ! = not active in a repeat. Sampled rows, rich in hits. Any-hit rate of the full collection: about 8.1%.
SMILES,NOMO-1 viab,MITF inh,Hedgehog inh
COc1ccc(CC2(CCc3ccncc3)C(=O)NC(=O)N(c3ccc(Cl)cc3)C2=O)cc1OC (stereo not given),-28,-6,/
CCc1nc2ccccc2c(=O)n1-c1ccccc1Cl,104*,25,-32
Cc1cc(O)cc2oc(=O)c3c(O)cc(O)cc3c12,42,-41,-12
N#C[C@@H](OC1OC(COC2OCC(O)C(O)C2O)C(O)C(O)C1O)c1ccccc1 (stereo not given in full),31,-4,-4
C/C=C1/CN2C3Cc4c([nH]c5ccc(O)cc45)C2(O)CC1C3CO (stereo not given),20,1,12
CC12C/C(=C\c3ccccc3)C(=O)C[C@@H]1CCC1C2CCC2(C)C1CC[C@]2(C)O (stereo not given in full),2,7,7
O=c1cccc2n1C[C@H]1CNCC2C1,6,7,-36
Oc1ccc(C2(c3ccc(O)cc3)CCCCC2)cc1,27,11,-22
O=c1c2ccccc2nc(CSc2ccccn2)n1-c1ccccc1Cl,6,-4,/
CO[C@H](C)C(O)(C(=O)OCC1=CCN2CC[C@H](O)[C@@H]12)C(C)C (stereo not given in full),-7,-10,-68
Fc1ccc(C(OCCN2CCN(CCCc3ccccc3)CC2)c2ccc(F)cc2)cc1,103*,7,67*!
C=C1[C@@H](C)[C@H]2[C@H](Cc3ccccc3)NC(=O)[C@]23[C@H](OC(C)=O)C=C[C@](C)(O)C(=O)[C@@H](C)C/C=C/[C@H]3[C@@H]1O,114*,57,73*
CCOC(=O)CN1C(=O)CC(C[C@@H](O)C2C[C@@H](C)C[C@H](C)C2=O)CC1=O (stereo not given in full),-10,-8,-10
C[C@@H]1O[C@@H](O[C@H]2C[C@@H](O)[C@]3(CO)[C@H]4[C@H](O)C[C@]5(C)[C@@H](C6=CC(=O)OC6)CC[C@]5(O)[C@@H]4CC[C@]3(O)C2)[C@H](O)[C@H](O)[C@H]1O,119*,41,-70
C/C=C1/C[N+]2(C)CCC34C(=C(C=O)[C@H]1C[C@@H]32)Nc1ccccc14 (stereo not given in full),16,0,14
N[C@@H](Cc1ccc(N(CCCl)CCCl)cc1)C(=O)O,111*,13,23
COc1cc2c(cc1O)[C@@H]1Cc3ccc(OC)c(O)c3CN1CC2,108*,28,-9
COc1ccc2c(c1O)-c1c3c(cc4c1C(C2)N(C)CC4)OCO3 (stereo not given),/,/,5
Cn1c2c(c3ccccc31)CCNCC2,-4,0,14
CC(C)(O)c1cc(O)c2c(c1)CCC1C(C)(C(=O)O)CCCC21C (stereo not given),-6,6,-21
Clc1ccc(C2CC3CCC2N3)cn1 (stereo not given),12,-7,-40
CCOC(=O)C1=NN(c2ccc(C)cc2)C2c3cccc4cccc(c34)C12 (stereo not given),22,-62,/
O=C(Nc1ccc2c(C(F)(F)F)cc(=O)oc2c1)c1cc(Cl)cc(Cl)c1,122*,8,-23
COc1cc2c(cc1O)C[C@H]1c3c(cc(O)c(OC)c3-2)CCN1C,13,13,-31
CO[C@@H]1[C@H](O)[C@@H](O[C@@H]2C[C@H]3CC[C@@H]4C(CC[C@]5(C)[C@@H](C6=CC(=O)OC6)CC[C@]45O)[C@@]3(C)[C@H](O)C2)O[C@H](C)[C@@H]1O[C@@H]1O[C@H](CO)[C@@H](O)[C@H](O)[C@H]1O (stereo not given in full),120*,30,-11
SMILES,NOMO-1 viab,MITF inh,Hedgehog inh
COC[C@H]1OC(=O)c2coc3c2[C@@]1(C)C1=C(C3=O)C2CCC(=O)[C@@]2(C)C[C@H]1OC(C)=O (stereo not given in full),?,18,?
Nc1ncnc2nc(SCc3nc4ccc(I)cc4c(=O)n3-c3ccccc3)[nH]c12,3,1,/
COc1ccc2c3c1O[C@H]1[C@@H](O)CC=C4[C@@H](C2)N(C)CC[C@]431,13,-8,-37
CC1(C)CCC[C@]2(C)c3cc(O)c(O)cc3C(=O)CC12 (stereo not given in full),/,/,2
Cc1ccc(C(C)C)cc1OP1(=O)COc2ccccc2OC1,32,-13,-5
CCOCN(C(=O)CCl)c1c(C)cccc1CC,109*,99*,80*
COC[C@H]([C@@H](O)[C@@H](O)C(=O)NCC[C@@H](C)c1nc(/C=C/C[C@H]2OC3(C[C@H](O)[C@H]2C)OC([C@@H](C[C@@H](O)[C@@H](C)[C@@H](O)[C@@H](C)/C=C(C)/C(C)=C/C=C/C(C)=C\C#N)OC)[C@@H](OP(=O)(O)O)C3(C)C)co1)N(C)C (stereo not given in full),139*,65,105*
O=C(NC(=O)c1c(F)cccc1F)Nc1cc(Cl)c(OC(F)(F)C(F)C(F)(F)F)cc1Cl (stereo not given),18,-1,15
CC[C@@]12CCCN3CC[C@]4(c5cccc(OC)c5N(C(C)=O)[C@@H]4CC1)[C@H]32,22,-2,-9

# Assay outcomes deposited in PubChem by Broad Institute.
